Screening results: PubChem, The Scripps Research Institute Molecular Screening Center
DAX1 inh-1 = DAX1 (NR0B1) inhibitors on StAR promoter, primary screen, cell-based, luminescence, SF-1 (NR5A1), full-length DAX-1. HEK293T StAR-luciferase reporter, SF-1/DAX-1 repression relief. inhibition, % at 6.8 µM. hit rate 1.1% among 370,000. AID 652010, 2013;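 active means inhibition above the mean over all tested compounds plus 3 SD, cut at about 3.6% in these data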;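 further: 0% = DAX-1 cells with DMSO and 100% = cells lacking DAX-1 with DMSO; higher inhibition means more luminescence from relief of DAX-1 repression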
ssDAF-12 act = S. stercoralis DAF-12 nuclear receptor activators, primary screen, cell-based, luminescence, HEK293, GRIP1 co-expression, lit1-tk-luc. Nuclear hormone receptor DAF-12 (Strongyloides stercoralis). HEK293 ssDAF-12/GRIP1 lit1-tk-luc reporter; % of 3 µM dafachronic acid response. activation, % at 6.8 µM. hit rate 1% among 370,000;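 active means activation above the mean over all tested compounds plus 3 SD, cut at about 0.9% in these data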;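 further: 0% = DMSO-only wells and 100% = 3 µM delta7-dafachronic acid wells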
hgDAF-12 ag = H. glycines DAF-12 receptor agonists, primary screen, cell-based, luminescence, HEK293, GAL4 fusion, UAS-luciferase; Nuclear hormone receptor DAF-12 (Heterodera glycines), GAL4 fusion; HEK293 GAL4-hgDAF12 UAS-luciferase reporter, agonist luminescence; normalized to butyrate control; activation, % at 6.8 µM; hit rate 1.8% among 370,000;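 active means activation above a cutoff set at the mean of all screened compounds plus 3 SD, cut at about 10% in these data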;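 further: 0% = DMSO wells and 100% = sodium butyrate wells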
SMARCA2 activ = SMARCA2 (BRM) function activators, primary screen, cell-based, luminescence, high throughput; MG213 cells, MMTV-luciferase reporter, dexamethasone, overnight; activation, % at 9.1 µM; hit rate 1% among 370,000; in the data active means activation above about 7.8%;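 further: 0% = vehicle wells and 100% = reference activator wells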
DAX1 inh-2 = DAX1 (NR0B1) inhibitors, primary screen, cell-based, HEK293, Gal4-DAX1, luciferase luminescence. Nuclear receptor subfamily 0 group B member 1 (Homo sapiens), P51843. HEK293 Gal4-DAX1 luciferase reporter. inhibition, % at 6.75 µM. hit rate 0.99% among 340,000;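 active means inhibition above the mean over all tested compounds plus 3 SD, cut at about 4.2% in these data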;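 further: 0% = DAX1-transfected cells with DMSO and 100% = empty-vector control cells with DMSO; inhibition shows as a rise in luminescence from relieved DAX1 repression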
hcDAF-12 act = H. contortus DAF-12 nuclear receptor activators, primary screen, cell-based, luminescence, HEK293, lit1-tk-luc reporter. HEK293 hcDAF-12 lit1-tk-luc reporter; 0% DMSO, 100% Δ7-dafachronic acid. activation, % at 6.8 µM. hit rate 1.4% among 370,000;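 active means activation above the mean of all tested compounds plus 3 SD, cut at about 5.5% in these data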;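 further: 100% = response to 3 µM Δ7-dafachronic acid high control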
DAX1 conf = DAX1 (NR0B1) inhibitors relieving SF-1 repression, confirmation, cell-based, luminescence, HEK293T, full-length DAX-1, SF-1 activated StAR promoter; AID 652134, 2013; shares compounds with DAX1 inh-1; hit rate 87% among 2,400; inhibition, % at 6.8 µM; HEK293T StAR-promoter luciferase reporter, SF-1/DAX-1 repression;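 active means inhibition above the average of every tested compound plus 3 SD, cut at about 3.8% in these data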;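 further: 0% = DAX-1 cells with DMSO and 100% = no DAX-1 control cells with DMSO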
Target sequence (P51843 whole entry, looked up): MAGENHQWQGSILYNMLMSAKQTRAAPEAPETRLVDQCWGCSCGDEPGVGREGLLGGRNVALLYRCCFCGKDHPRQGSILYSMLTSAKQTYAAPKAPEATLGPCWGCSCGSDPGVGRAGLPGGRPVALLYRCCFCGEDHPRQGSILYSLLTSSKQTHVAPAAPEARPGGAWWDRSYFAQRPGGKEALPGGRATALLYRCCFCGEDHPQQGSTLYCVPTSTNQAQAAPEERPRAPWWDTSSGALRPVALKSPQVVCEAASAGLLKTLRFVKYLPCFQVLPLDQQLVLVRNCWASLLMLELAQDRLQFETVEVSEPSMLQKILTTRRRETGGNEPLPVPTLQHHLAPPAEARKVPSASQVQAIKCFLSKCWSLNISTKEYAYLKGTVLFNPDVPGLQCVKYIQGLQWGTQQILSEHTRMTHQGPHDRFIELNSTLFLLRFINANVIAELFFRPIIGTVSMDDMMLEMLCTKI
SF1 AF2mut Luc = StAR reporter signal changes without DAX1, counter-screen for DAX1 inhibitor project, cell-based, luminescence, AF-2 mutant SF-1, transactivation; inhibition, % at 6.8 µM; HEK293 StAR-luciferase, SF-1 AF2 mutant; hit rate 78% among 2,400; shares compounds with DAX1 inh-1;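 active means inhibition above the mean of all tested compounds plus 3 SD, cut at about 3% in these data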;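 further: 0% = DAX-1 transfected cells with DMSO and 100% = cells without DAX-1 with DMSO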
SMARCA2 act conf = SMARCA2 (BRM) function activators, confirmation, cell-based, luminescence, triplicate | shares compounds with SMARCA2 activ | MG213 cells, MMTV-luciferase with dexamethasone, overnight; MG213 cells expressing E1A, Rb sequestered; DMSO wells 0%, reference activator 100% | activation, % at 9.1 µM | hit rate 30% among 3,500 | AID 652260, 2013;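 active means activation above its plate's cutoff, the mean activation of tested wells plus 3 SD, cut at about 7.9% in these data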
VP16 Luc act = GAL4-VP16 luciferase reporter activation, counter-screen for SMARCA2 (BRM) activator project, cell-based, pG5luc, luminescence, high throughput. shares compounds with SMARCA2 activ. HEK293 GAL4-VP16 pG5luc reporter; scaled: DMSO wells 0%, SAHA wells 100%. activation, % at 9.1 µM. hit rate 41% among 3,500. AID 686939, 2013;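 active means activation above the solvent-only control well mean plus 3 SD, averaged across control plates, cut at about 5.2% in these data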
LXR ag = LXR agonists, Gal4 luciferase reporter, confirmation, counter-screen for hcDAF-12 agonist project, cell-based, luminescence, HEK293, H. contortus campaign; HEK293 Gal4-LXR tk-luc reporter, 24 h; normalized: DMSO 0%, positive control 100%; shares compounds with hcDAF-12 act; 3,400 tested, under 10 active; activation, % at 6.8 µM; AID 743027, 2013;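 active means mean percent activation of the reporter above a cutoff set as the average over tested compounds plus their standard deviation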
hcDAF12 ag = H. contortus DAF-12 receptor agonists, confirmation, cell-based, luminescence, HEK293, lit1-tk-luc, triplicate | hit rate 61% among 3,400 | shares compounds with hcDAF-12 act | activation, % at 6.8 µM | HEK293 hcDAF-12 lit1-tk-luc reporter; % of Δ7-dafachronic acid response;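 active means mean activation across triplicate tests above the threshold derived from the earlier primary screen, cut at about 5.5% in these data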;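 further: 0% = DMSO only wells and 100% = 3 µM Δ7-dafachronic acid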
hgDAF12 ag = H. glycines DAF-12 receptor agonists, confirmation, cell-based, luminescence, HEK293, GAL4-LBD fusion; HEK293 GAL4-hgDAF12 luciferase reporter, agonist mode; percent of butyrate response; hit rate 80% among 3,300; activation, % at 6.8 µM; AID 743050, 2013; shares compounds with hgDAF-12 ag;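 active means mean activation over triplicate wells above the hit cutoff derived from the earlier primary screen, cut at about 11% in these data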;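 further: 0% = DMSO low control and 100% = 2 mM sodium butyrate high control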
LXRb DAF12 ctr = LXR agonists, Gal4 luciferase reporter, confirmation, counter-screen for hgDAF-12 agonist project, cell-based, luminescence, HEK293, H. glycines campaign | shares compounds with hgDAF-12 ag | 24 h | activation, % at 6.8 µM | 3,300 tested, under 10 active | AID 743051, 2013;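 active means mean activation of the triplicate above a set limit carried over from the primary screen, none filed active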
* = called active by the depositor; · = no result shown. Sampled rows, rich in hits. Any-hit rate of the full collection: about 4.8%.

SMILES | DAX1 inh-1 | ssDAF-12 act | hgDAF-12 ag | SMARCA2 activ | DAX1 inh-2 | hcDAF-12 act | DAX1 conf | SF1 AF2mut Luc | hgDAF12 ag | LXRb DAF12 ctr | others
COC(=O)C1=C(C)N(C)C(=NCc2ccccc2)NC1CCc1ccccc1 (configuration not stated) | 0 | -1 | 1 | 0 | · | -1 | · | · | · | ·
COc1ccc(-c2coc3cc(OC)ccc3c2=O)cc1 | 5.8* | 0 | 19* | 6 | 4 | 5 | 12* | 7.0* | 13* | 1
CCc1ccc(CN(C(=O)c2cc3ccccc3oc2=O)C2CCS(=O)(=O)C2)cc1 (configuration not stated) | 2 | 0 | 10 | 3 | 2 | 4 | · | · | · | ·
CCC(C)c1ccc(NC(=O)c2cccs2)cc1 (configuration not stated) | 7.2* | 1.7* | 19* | 6 | 0 | 8.2* | 19* | 6.4* | 20* | 1 | LXR ag=2;hcDAF12 ag=7.8*
CC(C)(C)C(c1nc2ccccc2[nH]1)n1c(-c2cccc(S(C)(=O)=O)c2)nc2ccccc21 (configuration not stated) | 16* | 0 | 16* | 6 | · | 3 | 7.7* | 9.5* | 12* | 0
CN1NC(=O)c2ccccc2NC1=S | -1 | 0 | -1 | -1 | · | 1 | · | · | · | ·
CC(=O)O[C@@H]1C=C[C@@H](C#Cc2ccc(C(C)(C)C)cc2)O[C@@H]1COC(=O)NCc1ccccc1 | -1 | -1 | -2 | -2 | · | -2 | · | · | · | ·
